According to PubChem BioAssay AID568 (Sanford-Burnham Center for Chemical Genomics, 2006):
The campaign covered roughly 83,000 compounds. Fewer than 10 were called active. The rule behind the calls is not given here. The list is a sample of the results. Results with a measured potency or affinity are listed apart.

What follows are compounds tested against Heat shock cognate 71 kDa protein (Homo sapiens) (UniProt P11142) (assay: Hsc70 inhibitors, probe displacement, primary screen, biochemical, fluorescence polarization (AID 568)). Conditions: mP, at 20 µM, active compounds read high.
Sequence of Heat shock cognate 71 kDa protein (Homo sapiens) (P11142 whole entry, looked up): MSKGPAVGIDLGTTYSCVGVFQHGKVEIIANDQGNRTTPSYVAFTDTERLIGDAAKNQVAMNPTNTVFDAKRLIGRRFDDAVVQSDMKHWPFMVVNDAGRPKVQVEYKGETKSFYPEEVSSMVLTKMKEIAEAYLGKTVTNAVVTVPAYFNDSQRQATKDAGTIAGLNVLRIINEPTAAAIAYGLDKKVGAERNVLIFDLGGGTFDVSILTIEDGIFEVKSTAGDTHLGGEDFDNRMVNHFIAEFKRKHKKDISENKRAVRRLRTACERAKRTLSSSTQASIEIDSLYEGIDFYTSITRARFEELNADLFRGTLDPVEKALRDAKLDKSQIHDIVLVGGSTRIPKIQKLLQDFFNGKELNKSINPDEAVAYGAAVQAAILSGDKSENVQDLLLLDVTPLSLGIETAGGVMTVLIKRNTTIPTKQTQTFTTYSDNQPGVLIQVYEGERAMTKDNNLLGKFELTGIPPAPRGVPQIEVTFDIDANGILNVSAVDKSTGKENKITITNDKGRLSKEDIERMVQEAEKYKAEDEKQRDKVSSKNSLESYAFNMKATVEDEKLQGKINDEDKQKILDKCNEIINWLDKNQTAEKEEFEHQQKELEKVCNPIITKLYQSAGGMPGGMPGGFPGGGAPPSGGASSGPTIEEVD
Sequence of Heat shock cognate 71 kDa protein (Homo sapiens) (P11142 whole entry, looked up): as above

displacement, inactive:
COc1ccc(S(=O)(=O)NCC2CCC(C(=O)N3CCC4(CC3)OCCO4)CC2)cc1 (stereo not drawn) -1.2%
CC1CCN(c2nc(-c3ccccc3)c(C#N)c(=O)[nH]2)CC1 -1.1%
C=CCn1c(O)c(C(CC)=Nc2ccccc2NC(=O)CC)c(=O)[nH]c1=O 0%
NC(=O)CSc1nnc(CCc2nc3ccccc3[nH]2)n1-c1ccccc1 -0.4%
COC(=O)c1ccc(Nc2nc(C)cc(=O)[nH]2)cc1 -5.8%
Cc1occc1C(=O)Nc1cc(C(C)(C)C)on1 -3.1%
CCn1c(=O)n(CC)c2cc(S(=O)(=O)Nc3ccccc3C)c(C)cc21 0.5%
CCOC(=O)N1CCN(C(=O)c2ccc(N3C(=O)c4ccccc4C3=O)cc2)CC1 -0.7%
O=C1OCC(Cn2c3ccccc3c3ccccc32)O1 (stereo not drawn) 4.8%
O=C(CN1C(=O)c2cccc3cccc1c23)N1CCN(Cc2ccc3c(c2)OCO3)CC1 -5.5%
CC(C)C(=O)Nc1cc(=O)[nH]c2ncnn12 -7.6%
CCN1C(=O)Cc2cc(S(=O)(=O)N3CCOCC3)ccc21 7%
N#Cc1cn(CC(=O)N2CCCC2)c2ccccc12 -2.4%
Clc1ccc(OCCn2cnc3ccccc32)c(Cl)c1 -4%
CCC(CC)C(=O)NCc1ccccc1Cl 0.3%
Cc1ccc(S(=O)(=O)/N=C2/C=C(C3C(=O)CC(C)(C)CC3=O)C(=O)c3ccccc32)cc1 4%
Cc1ccc(C(=O)COc2nc(C)cc(C)c2C#N)cc1 3.2%
Cc1cc(=O)n2nc(N3CCCC(C(=O)NCCCN4CCc5ccccc5C4)C3)sc2n1 (stereo not drawn) 3%
CC(C)OC(=O)C1CC=CCC1C(=O)Nc1ccc(Cl)cc1 (stereo not drawn) 0.4%
CCc1nnc(NC(=O)CSc2nnnn2C)s1 -1.1%
CC(C)CCNC(=O)c1ccc2c(c1)ncn2C1CCCCC1 0.7%
Oc1ccccc1CNCCCNCc1ccccc1O -1.3%
COc1ccccc1N1C(=O)CC(Sc2nc(C)cc(C)n2)C1=O (stereo not drawn) 0.9%
COC(=O)c1ccc(NC(=O)CCN2CCN(CCC(=O)Nc3ccc(C(=O)OC)cc3)CC2)cc1 2.6%
Cc1cc(C)c2c(N)c(S(=O)(=O)Cc3ccccc3)sc2n1 3.8%
O=C(O)CCN1C(=O)C2CCCCC2C1=O (stereo not drawn) -0.4%
Cc1ccc(OCC2Cn3c(nc4c3c(=O)n(C)c(=O)n4C)O2)cc1 (stereo not drawn) 1.1%
COc1ccc(OC)c(-n2nnnc2SCC(=O)O)c1 4.6%
CCC(=O)N(Cc1cc2ccccc2[nH]c1=O)C(C)C 7%
Cc1ccc2c(c1)NCC(C(=O)NCc1ccccc1)O2 (stereo not drawn) 1.6%
CCc1cccc(NS(=O)(=O)c2ccc3c(c2)oc(=O)n3C)c1 1.5%
CC1(c2ccc(OC(F)F)cc2)NC(=O)N(CC(=O)Nc2ccc3c(c2)OCO3)C1=O (stereo not drawn) -2.6%
Cc1cccc(C)c1NC(=O)NC1(C(=O)NCCCN2CCOCC2)CCCCC1 -2.5%
Cc1noc(C)c1COC(=O)CCCc1nc2ccccc2s1 0.6%
COc1ccc(C(=O)Nc2ccc3oc(-c4cccc(F)c4)nc3c2)cc1OC 2.4%
Cc1ccc(/C=N/NC(=O)CC2N=C(Cc3ccccc3)NNC2=O)cc1 (stereo not drawn) -1.6%
CN1C(=S)SC(/[N+]([O-])=C\c2ccco2)C1(C)C (stereo not drawn) -8.3%
CCOC(=O)c1sc(NC(=O)C2CCCO2)c(C(=O)OC)c1C (stereo not drawn) 2.1%
Cc1ccc(-c2cc3nc(C)cc(NCc4ccco4)n3n2)cc1 -12.6%
CCOC(=O)N1CCC(N2C(=O)c3ccccc3C2Nc2ccc(Cl)cn2)CC1 (stereo not drawn) 0%
CCC(=O)N1CCc2cc(Br)cc(S(=O)(=O)NCC3CCCO3)c21 (stereo not drawn) 5.2%
COc1ccc(-c2nnc3sc(CCN4C(=O)c5ccccc5C4=O)nn23)cc1 -0.6%
O=C(N1CCN(c2ccccc2)CC1)C(F)(F)C(F)(F)F 8.8%
CCOC(=O)CCSCC(=O)Nc1cc(C)on1 4.3%
Cc1ccc(NCc2nnc(SCC(=O)OC3CCCCC3)o2)c(C)c1 -6.7%
CCN1CCN(C(=O)c2sc3nc(C)nc(N4CCC(C)CC4)c3c2C)CC1 -3.6%
CN(c1ccccc1)C(c1ccc(F)cc1)c1nnnn1C1CCCC1 (stereo not drawn) -4.6%
CCOC(=O)c1ccc(COC(=O)CNC(=O)CNC(=O)c2ccc(OC)cc2)o1 -3.7%
CC(C)C(c1nnnn1Cc1ccc(F)cc1)N1CCSCC1 (stereo not drawn) -2.2%
COc1ccc(CCN2CNc3c(c(=O)n(C)c(=O)n3C)C2)cc1 0.1%
O=C(CSc1nnc(-c2ccncc2)n1CC1CCCO1)NCc1ccccc1 (stereo not drawn) -0.2%
O=C(Nc1ccc(N2CCOCC2)cc1)c1cccc(S(=O)(=O)N2CCC(Cc3ccccc3)CC2)c1 -1.4%
Cc1ccc(OCC(=O)Nc2cc(-c3nn4c(C)nnc4s3)ccc2C)cc1 4.5%
Clc1ccc(/C=N/c2c(-c3ccco3)nc3ccccn23)cc1 3.7%
CC(NC(=O)c1ccc(CS(=O)(=O)c2cccc(C(F)(F)F)c2)o1)c1ccc2c(c1)OCCO2 (stereo not drawn) -1.8%
COc1ccc(C(=O)Oc2cccnc2)cc1 -4.3%
Cc1ccc(C)c2c1[nH]c1ccccc12 1.5%
CC(C)Cc1cc(C(=O)N2N=C(C(F)F)CC2(O)C(F)F)c2ccccc2n1 (stereo not drawn) 1.5%
COc1cc2cc(C(c3nnnn3C3CCCC3)N3CCCCCC3)c(=O)[nH]c2cc1OC (stereo not drawn) -5%
COCCN1C(=O)c2ccccc2C(C(=O)NCCN(C)C)C1c1ccc(F)cc1 (stereo not drawn) -4.9%
CCCCn1c(=O)n(CC(=O)Nc2ccc(C)c(Cl)c2)c(=O)c2c1ncn2Cc1ccco1 -21.2%
CCOc1ccc(CC(C(=O)NN)C(=O)NN)cc1CN(C)C 2.3%
COc1ccc(Br)cc1CNC(=O)C1CCCN(S(C)(=O)=O)C1 (stereo not drawn) -2%
OC(COc1ccc2c(c1)OCO2)CN1CCc2ccccc2C1 (stereo not drawn) 1.3%
COCCNC(=O)C(c1ccc(C)o1)N(Cc1ccco1)C(=O)c1snc(C(N)=O)c1N (stereo not drawn) 5.3%
CC1=CN2C(=NC(=O)CC2(C)C(=O)N(CC(=O)NC2CCCC2)c2ccccc2C)C=C1 (stereo not drawn) -1.4%
CC(=O)OCCn1c(Br)nc2c1c(=O)[nH]c(=O)n2C 4.4%
Cc1nc2c(C(=O)N3CCCCC3)cnn2c(C)c1Cc1ccccc1F 2.6%
COC(=O)[C@H](Cc1ccccc1)NC(=O)N1CCC(C)CC1 -1.3%
CN1CCN(S(=O)(=O)c2ccc(N3CCN(S(=O)(=O)/C=C/c4ccccc4)CC3)nc2)CC1 -5.3%
Cn1cnnc1SCCC(=O)Nc1ccc(Cl)cc1 4.9%
CC1CCCCC1NC(=O)Cn1ncc2ccccc21 (stereo not drawn) -0.3%
CCC(Sc1nc2n[nH]c(C)c2c(=N)n1-c1cccc(Cl)c1C)C(=O)N(CC)CC (stereo not drawn) -7.7%
Cc1ccc(-c2noc(C3CCCN(C(=O)c4ccccc4)C3)n2)o1 (stereo not drawn) 1.4%
CCc1ccc2nc(NC3=NCN(CCOC)CN3)nc(C)c2c1 0.7%
Cc1ccc(N2CN=C(c3ccccc3)NC2=S)cc1 -3.8%
CCOC(=O)c1ccc(NC(=O)CSc2nc(C)cc(=O)[nH]2)cc1 -2.1%
O=C(NC1CCCCCCC1)c1ccco1 -2.6%
Cc1c(/C=C/C(=O)c2cccs2)cnn1C 0.7%
CCOc1cccc(C(=O)Nc2ccc(N(CC)CC)cc2)c1 -1.7%
O=C1c2ccsc2SCCN1Cc1ccc(Cl)cc1 3.5%
Nc1ccccc1SCc1cn2cccnc2n1 -0.9%
CC(C)[C@H](NC(=O)OC(C)(C)C)c1nnc(SCc2cccc(F)c2)o1 6.2%
CC(C)(C)c1ccc(-c2nnc(SCCN3C(=O)c4ccccc4C3=O)o2)cc1 -4.1%
CCCn1nnc(NC(=O)c2ccccc2Br)n1 -4.1%
Cc1ccc2nc(NC(=O)c3cccs3)sc2c1 1.4%
Cc1ccccc1-n1c(=O)cc(N2CCN(C(=O)c3ccco3)CC2)[nH]c1=O -0.4%
COc1ccc2[nH]cc(C(=O)CN3CCN(C(=O)c4ccco4)CC3)c2c1 -1.6%
COc1ccc(C2C(C(=O)NC(C)C)c3ccccc3C(=O)N2C)cc1OC (stereo not drawn) -8.3%
COc1ccc(C(=O)CN2C(=O)c3ccccc3C2=O)c(OC)c1C -1.2%
O=C(CC12CC3CC(CC(C3)C1)C2)NCO -2.2%
CCCCOCC(O)Cn1c(C)nc2ccccc21 (stereo not drawn) -2.3%
CN=C1SC(CC(=O)Nc2cccc(Cl)c2Cl)C(=O)N1C (stereo not drawn) 0%
COc1nc(OC)nc(N2CCCCCC2)n1 7.4%
c1cncc(-c2nc3cc(Cc4ccc5oc(-c6cccnc6)nc5c4)ccc3o2)c1 -0.1%
COCCCn1c(SCC(=O)Nc2ccc3c(c2)OCCO3)nnc1-c1ccoc1C -9.3%
Cn1cccc1Cc1nnc(SCC(=O)NCc2ccccc2)n1-c1ccc(F)cc1 1.3%
CC(C)CC(=O)Nc1ccc(-c2cn3ccsc3n2)cc1 3%
